SMILES strings stand for the structures. Entries with a potency or affinity are not part of this list. Results filed as inconclusive are left out. Calls of active or inactive are those of the source.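 The calls were made as follows: active = signal loss with fitted half-maximal concentration at or below twice the top valid tested dose in every test run; inconclusive = runs disagree, flat 30 to 70% signal loss, or poor fit; inactive = all runs flat, opposite direction, or potency beyond limit.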

A short description of this test: HEK293T cytotoxicity, dose response, cytotoxicity control for miR-122 modulator project, cell-based, inhibitor set, cherry-pick, set 2 (AID 720697). The note with it: HEK293T viability, CellTiter-Glo luminescence, 48 h; series mostly up to 26 µM.
As to `COc1cccc(C(=O)Nc2ccc3c(c2)C(=O)N(C)[C@@H]2CC[C@H](CC(=O)NCc4ccc(F)cc4)O[C@@H]2CO3)c1`, the compound was called inactive.

For the compound `CN1C(=O)c2cc(NC(=O)c3cccs3)ccc2OC[C@@H]2O[C@H](CC(=O)NCCN3CCCCC3)CC[C@H]21`, the outcome was inactive.

Consider `C/C=C/c1ccc([C@H]2[C@@H](CO)N(C(=O)CC)[C@H]2CNC(=O)CC)cc1`, for which the call was inactive.

As for `CN1C(=O)c2cc(NC(=O)c3ccc4c(c3)OCO4)ccc2OC[C@@H]2O[C@@H](CC(=O)O)CC[C@@H]21`, the outcome was inactive.

Turning to `COc1cccc(CNC(=O)C[C@@H]2CC[C@H]3[C@H](COc4ccc(NS(=O)(=O)c5ccccc5F)cc4C(=O)N3C)O2)c1`, the compound was classed as inactive.

The record behind these values is PubChem BioAssay AID720697 (Broad Institute, 2013).
